Screening data (PubChem)
Pf growth 96h = P. falciparum growth inhibition at 96 hours | P. falciparum luciferase reporter growth, 96 h | Potency, µM (doses to about 28.7 µM), for the others: top-dose activity change, negative = inhibition, usual class: inhibitors | 320,000 tested, 6.9% active | AID 504834; also: potency is read from the fitted curve at half-maximal effect; % is scaled to controls: 0 for no effect and ±100 for the full control effect
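Plates of compound plus infected erythrocytes (2% hematocrit, 0.05% parasitemia final) incubate 96 hours, 37 C, 5% CO2. Detection reagent added; reduced luminescence from the parasites' luciferase reporter flags inhibition.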
Pf growth 48h = P. falciparum growth inhibition at 48 hours (one generation). P. falciparum luciferase growth in erythrocytes, 48 h. Potency, µM (titrated, usually from 28.7 µM), for the others: at the top dose activity change, negative = inhibition, hits mostly inhibitors. 310,000 tested, 5.9% active; also: potency is read from the fitted curve at half-maximal effect; % is scaled to controls: 0 for no effect and ±100 for the full control effect
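A one-generation exposure of luciferase-tagged malaria parasites in RPMI 1640/Albumax erythrocyte culture, 37 C and 5% CO2. Inhibition is inferred from decreased luminescence after adding detection reagent.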
CHX counter = counter-screen for Shiga toxin inhibitors: cycloheximide protein synthesis inhibition; 300,000 tested, 12% active; cell reporter, cycloheximide protein synthesis inhibition counterscreen; AID 2314; max response, %; in the data active = max response mostly above about 13%, no sharp cut-off; inactive = mostly below about 14%; also: read at 38.3 µM for the half of the compounds with a filed dose; 0% is about no effect
HCMV antiviral = blocks human cytomegalovirus replication | HFF cells, HCMV-luciferase reporter, 72 h; active compounds read low | activity change, negative = inhibition, % at 57.5 µM | 410,000 tested, 4.5% active; in the data active = activity change below about -60%; inconclusive = no clear call, values can overlap the other calls; inactive = above about -39%; also: % is scaled to controls: 0 for no effect and ±100 for the full control effect
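Two-dose cell screen: HFF monolayers treated with compounds and infected with luciferase-expressing HCMV at 1 PFU/cell, 72 h at 37C, then lysed for luciferase measurement.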
Shiga inhibitor = inhibitors of Shiga toxin in Vero cells; 290,000 tested, 9.2% active; Vero cells, Shiga toxin protein synthesis inhibition reporter; inhibition, % at 38.7 µM; in the data active = inhibition mostly above about 28%, no sharp cut-off; inactive = mostly below about 43%; also: 0% is about no effect
* hit, by the source's call; u = inconclusive; x = no result shown; + = active, no number; ! = not confirmed by another sample; [ ] = remark or other dose. Sampled rows, rich in hits. Any-hit rate of the full collection: about 20%. Unless noted, calls follow the shape of the dose curve; as a rule, active = well fitted inhibition curve with a large enough effect; inconclusive = small, poorly fitted or top-dose-only effect, or another doubt; inactive = no such curve, though single readings can be large or run the other way.

SMILES	Pf growth 96h	Pf growth 48h	CHX counter	HCMV antiviral	Shiga inhibitor
O=C(CCSc1ccccc1)NCC1CCCO1 (stereo not given)	x	73%	29*	-18	63*
COc1ccc(CNc2ncnc3c2[nH]c2ccccc23)cc1	1.7µM*	2.3µM*	0	-72*	0
Cc1cccc(C)c1N1C(=O)c2ccccc2NC(=O)C1C(=O)Nc1ccc(N2CCOCC2)cc1 (stereo not given)	x	x	x	8	x
Cc1cc2cc(CN(CCN3CCOCC3)C(=O)Nc3ccccc3F)c(=O)[nH]c2cc1C	x	9.3µM*	-2	1	-9
CCCc1cc(=O)n2[nH]c(NC(=O)c3ccc(C(C)(C)C)cc3)nc2n1	x	x	x	0	x
COc1ccccc1N1CCN(/N=C/C=C\c2ccccc2[N+](=O)[O-])CC1	u	-24%	43*	25	45*
COc1ccc(CCNc2ncnc3sccc23)cc1OC	-26%	-25%	18	-89*	31
COC(=O)c1ccccc1NC(=O)CSc1nc(N)cc(N)n1	u	x	5	54	-5
Cc1ccc(NC(=S)NC(=O)c2c(-c3ccccc3Cl)noc2C)cc1	u	10µM*	3	-33	-12
O=C(C(=O)N1CCN(c2cccc(Cl)c2)CC1)c1c[nH]c2ccccc12	u	5%	13	62	43
CCN(CC)CC#CCC(O)(c1ccccc1)c1ccc(Br)cc1 (stereo not given)	-4%	u	-3	-62*	-6
COc1cc(-c2cc(C(=O)Nc3cccc(C(C)=O)c3)c3ccccc3n2)cc(OC)c1OC	-21%	u	18*	34	6
CC(=O)c1ccc(Nc2ncnc3c2oc2ccccc23)cc1	491%	215%	57*	108	66*
Cc1cc(C(=O)NCCCC(=O)O)c(C)o1	x	10%	-3	21	-13
O=C1OC(Cc2ccccn2)C(=O)C1=C1SCCS1 (stereo not given)	13%	5%	29*	u	+
Cc1ccc(NC(=O)c2cc(S(=O)(=O)N3CCCCC3)ccc2N2CCOCC2)cc1	x	x	x	-5	x
CCOc1ccc2nc(SCC(=O)Nc3ccc(F)cc3)nc(-c3ccccc3)c2c1	x	x	x	-2	x
Oc1csc(Cc2nc(-c3ccccc3F)cs2)n1	-15%	122%	47*	u	78*
CCCC[n+]1ccn(C2=C([O-])c3ccccc3C(=O)/C2=N\S(=O)(=O)c2ccc(Br)cc2)c1	u	3.3µM*	1	-13	2
Cc1cc(C)c(OCC(=O)Nc2nc(-c3ccccn3)cs2)c(C)c1	u	8.3µM*	4	5	51
CC(=O)Nc1ccc(NC(=O)C(C)OC(=O)/C=C/c2cccs2)cc1 (stereo not given)	7%	26%	5	62	-5
CCOC(=O)c1cc(C(=O)OCC)c2cccc(C)n2c1=O	-1%[5.75 µM]	9%	-3	-2	-17
COc1cc(/C=C(\C#N)c2nc3ccccc3[nH]2)ccc1OCc1cccc(C(F)(F)F)c1	x	x	x	-87*	x
Cc1ccc(COC(=O)c2cc(S(=O)(=O)N3CCCCC3)ccc2N2CCOCC2)cc1	u	9.3µM*	x	-27	x
O=C(NCCCc1ccccc1)N1CCOCC1	2%	13%	-3	3	-8
SMILES	Pf growth 96h	Pf growth 48h	CHX counter	HCMV antiviral	Shiga inhibitor
CCSc1nc2sc3c(c2c(=O)[nH]1)CCCC3	-15%	12%	-2	-16	-10
Cc1onc(-c2ccccc2)c1C(=O)N/N=C/c1ccc([N+](=O)[O-])s1	u	12µM*	1	-28	-1
N#Cc1c(N2C(=O)Nc3ccccc3N2O)sc2c1CCCC2	140%	43%	-6	-19	-4
O=c1oc2ccccc2c2c1nnn2CCO	12%	31%	9	-63*	-4
Cc1ccc(NC(=O)Cc2ccc(Cl)cc2)nc1	x	x	x	-7	x
COc1ccc(S(=O)(=O)N2CCCC(C(=O)NC3CC3)C2)cc1OC (stereo not given)	1%	u	x	0	x
O=C(CCC(=O)N1CCc2ccccc21)Nc1ccccc1	x	4%	2	28	11
CCCCN(C=O)c1c(CC)nc2ccc(C(=O)NCCOc3ccc(OC)cc3)cn12	x	x	x	4	x
Cc1cc(C)cc(OC(C)C(=O)Nc2ccc(S(=O)(=O)Nc3cc(C)nc(C)n3)cc2)c1 (stereo not given)	13µM*	1%	-2	x	-2
O=C1C2ON(c3ccccc3)C(c3ccncc3)C2C(=O)N1c1ccccc1 (stereo not given)	x	11%	-3	7	-5
COc1ccccc1NC(=S)NC(C)C(c1cccs1)N1CCOCC1 (stereo not given)	u	u	-4	-12	-2
Cc1cc(C)cc(CC2CC(=O)N(c3cc(C)ccc3C)C2=O)c1 (stereo not given)	304%	-20%	-2	-26	-12
COc1ccc(NC(=O)CSc2nc3ccccc3n2CC(=O)Nc2cccc(C)c2C)cc1	x	x	x	14	x
CCOC(=O)Oc1ccc2c(c1)C(C)=CC(C)(C)N2C(=O)OCC	u	u	-1	0	-4
Cc1cc(Cl)ccc1NC(=O)CN(c1ccccc1Br)S(C)(=O)=O	x	x	x	2	x
CC(=O)Nc1cccc(N(C)C)c1	390%	2%	-1	30	8
O=C(CC(c1ccccc1)c1ccccc1)NCC1CCCO1 (stereo not given)	0%	12%	-3	-100*	-16
Cc1cc(C(=O)Cn2nc(C(=O)O)c3ccccc3c2=O)c(C)n1CC(F)(F)F	71%	90%	36*	83	189*
CCOC(=O)CNC(=O)CSc1nc(C)cc(C)c1C#N	x	x	5	54	-9
O=C(CCS(=O)(=O)c1ccc(Br)cc1)Nc1ccc2c(c1)OCO2	0.47µM*	1%	15*	51	36
CN(C)c1ccc(N=C/C=C2/N(C)c3ccccc3C2(C)C)cc1	u	-61%	62*	-19	78*
COc1ccc(C(=O)N2CCCC(c3nc(-c4ccc(C)o4)no3)C2)cc1OC (stereo not given)	3%	-5%	7	-8	26
OCCc1ccc(-c2ccc(Cl)cc2)o1	x	68%	31*	30	108*
CS(=O)(=O)Nc1ccc(C(=O)Nc2ccc(S(=O)(=O)N3CCCC3)cc2)cc1	18%	u	1	-20	-13
COc1cccc2cc(-c3nnc(-c4ccccc4)o3)c(=O)oc12	8.3µM*	23%	39*	9	87*
SMILES	Pf growth 96h	Pf growth 48h	CHX counter	HCMV antiviral	Shiga inhibitor
COc1ccccc1CNC(=O)c1c(-c2ccccc2Cl)noc1C	57%	10µM*	2	-4	-6
Cc1cc(C(=O)CSc2nnnn2C)c(C)n1CCc1ccc(Cl)cc1	8%	21%	-1	38	-4
O=C(Cc1nc2ccccc2[nH]1)c1ccc(Cl)cc1	u	2.3µM*	23*	-23	62*
CCC1CCCCN1CCCNC(=O)C1CCN(c2nnc(-n3cccc3)s2)CC1 (stereo not given)	u	u	1	-19	36
CC1(C)CC(=O)C(C=Nc2ccc(O)cc2)=C(O)C1	1%	39%	18*	-33	36*
CCc1nc2nc(C)cc(Nc3cccc(C(F)(F)F)c3)n2n1	15%	2.1µM*	-1	60	-18
CCc1ccc(C2c3[nH]c4ccccc4c3CCN2C(=O)CN2CCN(CC)CC2)cc1 (stereo not given)	u	10µM*	-2	24	-6
CCN1C(=O)c2ccc(C(=O)Nc3cccc(C(=O)O)c3)cc2C1=O	7%	x	20*	-10	48*
